# AMPAR-TARP mod = GluA2-stargazin AMPA receptor complex modulation; 40,000 compounds, 3.5% hits; AID 1259245; O88602+P19491; calls only at 30 µM; HEK293 GluA2+stargazin, membrane potential dye (FDSS), glutamate EC50; hits were called plate by plate, in both directions;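 active means any of four per-well response measures lying three or more SD from its plate-wide compound average, in either direction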
# GIRK2 activator = GIRK2 channel activators by thallium flux; P48051; HEK293 GIRK2/NPY4 cells, thallium flux fluorescence; activation (% efficacy), % for hits at 37.5 µM; 34,000 tested, under 10 active;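 active means primary screen hit, no activity in plain HEK293 cells, and in GIRK2-only cells above 5% efficacy rising with concentration; inactive means the rest, including fluorescent compounds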;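 further: efficacy is normalized control-subtracted fluorescence 15 s after thallium addition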
# Starred values were filed as active, the others as inactive; i = inactive; · = not tested or not shown; + = active, no number; ! = not active in a repeat. This excerpt belongs to a sample that is enriched for hits.
SMILES,AMPAR-TARP mod,GIRK2 activator
O=C(NCC1CCN(Cc2ccccc2)CC1)C12CC3CC(CC(C3)C1)C2,·,i
COc1ccc(NC(=O)Cn2nc(SC)c(S(=O)(=O)c3ccccc3)c2N)c(OC)c1,+,·
CCOc1ccc2ccccc2c1C(=O)NCC(O)(c1ccco1)C1CC1 (stereo not given),+,i
COc1ccc(C(=O)Nc2ccc(C(=O)O)cc2)c(OC)c1,i,·
Cc1cc(-c2nnc(NC(=O)c3nc4ccccc4s3)o2)nn1C,+,i
CC(=O)OC(COc1ccc(N(C)C(C)=O)cc1)Cn1c2ccccc2c2ccccc21 (stereo not given),+,i
O=C(NC1CCCc2ccccc21)C1CCC(Cn2c(=S)[nH]c3ccccc3c2=O)CC1 (stereo not given),i,i
O=C(Nc1nc(-c2cccnc2)cs1)C1CCN(S(=O)(=O)c2cccs2)CC1,i,·
CC1CN(CC(O)COCCOc2ccc(C(C)C)cc2)CC(C)O1 (stereo not given),·,i
COc1cc2nc(=S)n3[nH]c(-c4ccc([N+](=O)[O-])cc4)nc3c2cc1OC,·,i
O=C(c1ccccc1)N1CCCc2cc(NS(=O)(=O)c3ccc(F)cc3)ccc21,i,·
CCCCOC(=O)c1ccc(NC(=O)CN2C(=O)c3ccccc3S2(=O)=O)cc1,i,i
O=C(N1CCC(Cn2cccn2)CC1)C1(c2ccccc2)CCOCC1,+,i
CCCC(CCC)C(=O)N1CCN(c2nccn2CC)CC1,+,i
COCCn1c(=S)[nH]c2cc(C(=O)N3CCN(c4ccccc4)CC3)ccc2c1=O,i,i
O=C(NCCOc1ccc2nnc(-c3cccc(F)c3)n2n1)c1cc(-c2ccccc2)n[nH]1,+,i
O=C(Nc1ccc(Nc2cc(-n3ccnc3)ncn2)cc1)Nc1ccccc1F,i,i
CCc1ccc(S(=O)(=O)NCCCn2nc(-c3ccccc3)ccc2=O)s1,i,i
CC(O)(CNC(=O)c1ccsc1)C1CC1 (stereo not given),i,i
Cc1ccc(CNC(=O)Cn2cnc(-c3ccc(C)cc3)cc2=O)cc1,i,i
COCCn1c(SCc2ccc(Cl)cc2)nc2cc(C(=O)NC(C)C)ccc2c1=O,i,i
CC(=O)c1sc(NC(=O)c2ccc(S(=O)(=O)C(C)C)cc2)nc1C,+,·
O=C(Nc1ccc(S(=O)(=O)Nc2nccs2)cc1)c1nc(-c2cnccn2)no1,+,i
CCN(CC)C(=O)Cn1cc(C(=O)C(=O)N(Cc2ccccc2)C(C)C)c2ccccc21,+,·
Cc1ccc2nc(NC(=O)c3ccc(S(=O)(=O)C(C)C)cc3)sc2c1,+,·
SMILES,AMPAR-TARP mod,GIRK2 activator
COc1ccc(NC(=O)c2ccc(=O)n(CC(=O)Nc3cc(Cl)ccc3OC)n2)cc1,i,i
COc1ccc(-c2ccc(C#N)c(SCc3ccc(C#N)cc3)n2)cc1,i,i
CCOc1ccc2ccccc2c1C(=O)NCCOc1ccccc1,+,i
COc1ccc(Cl)cc1NC(=O)NCC(O)Cc1ccccc1 (stereo not given),+,i
CCc1ccc(C(=O)NCCNc2ccc(Nc3cccc(C)n3)nn2)cc1,·,i
CCCn1c(C2CC(=O)N(C(C)(C)C)C2)nc2ccccc21 (stereo not given),i,·
Cc1ccc(CN2N=NC3C(=O)N(c4ccc(C)c(C)c4)C(=O)C32)cc1 (stereo not given),i,i
COc1ccccc1C1C=C(c2ccc(Cl)cc2)Nc2nc(NS(C)(=O)=O)nn21 (stereo not given),i,·
COc1cc(/C=C2\Oc3cc(OC(=O)c4ccccc4F)ccc3C2=O)cc(OC)c1OC,+,·
O=c1nc(SCc2cccc([N+](=O)[O-])c2)c2c(n1CCCO)CCC2,i,i
CCOc1ccc(-c2ccc(=O)n(CCNS(=O)(=O)c3ccccc3Cl)n2)cc1,i,·
CCOC(=O)CCC(=O)Nc1ccc(C)c(N2CCCCC2=O)c1,i,i
CC(C)S(=O)(=O)c1ccc(CC(=O)N2CCC(c3cccs3)CC2)cc1,i,i
Cc1ccnc(C(=O)Nc2ccc(Nc3cc(N4CCOCC4)nc(C)n3)cc2)n1,·,i
COc1ccc(S(=O)(=O)Nc2ccccc2C(=O)Nc2ccc([N+](=O)[O-])cc2OC)cc1,+,i
O=C(c1ccc(Cl)s1)N1CC(c2nc(-c3cccc(C(F)(F)F)c3)no2)C1,·,i
CN(C)C(CNC(=O)c1cccc(Br)c1)c1cccs1 (stereo not given),i,i
CCCCN(C(=O)c1cc2c(=O)n(C)c(=O)n(C)c2s1)c1ccccc1,+,i
CSc1ccccc1NC(=O)C(=O)NCC1CCN(Cc2cc(C)oc2C)CC1,+,i
COc1ccc(-c2nc3c(c(=O)c4ccccc4n3C)c(=O)n2CC(C)C)cc1,i,·
O=S(=O)(Nc1cccnc1)c1ccc(F)cc1,i,·
COc1ccc(-n2nnnc2SC(C)C(=O)Nc2cccc(Cl)c2)cc1 (stereo not given),i,·
O=C(c1cccc(S(=O)(=O)N2CCOCC2)c1)N1CCCc2ccccc21,i,·
COc1ccc(-n2nnnc2SCCC(=O)Nc2nccs2)cc1,i,i
Cc1ccc(C)c(S(=O)(=O)N2CCN(c3ccc4nnc(-c5ccco5)n4n3)CC2)c1,i,i
SMILES,AMPAR-TARP mod,GIRK2 activator
CC(C)(C)n1ncc2c(=O)n(NC(=O)c3cc([N+](=O)[O-])ccc3Cl)cnc21,i,i
O=C(Nc1nnc(-c2ccc(Br)s2)o1)c1ccc(Cl)s1,+,i
COc1ccc(F)cc1S(=O)(=O)NCc1cnn2ccccc12,·,i
Cc1ccc(-c2c(C)nn3c(NCCN4CCOCC4)cc(C)nc23)cc1,i,i
O=C(Nc1cccc(C(F)(F)F)c1)N1CCC2(CC1)NC(=O)N(Cc1ccccc1)C2=O,+,i
CCCNC(=O)CSc1cc(N2CCOCC2)ncn1,i,i
COc1ccc2c(CC(=O)N3CCCC3)cc(=O)oc2c1,i,i
CC(C)c1ccc(NC(=O)c2sccc2N(C)S(=O)(=O)c2ccccc2)cc1,+!,i
COc1cccc(C(=O)CSc2cc(N3CCOCC3)ncn2)c1,i,i
Cc1cccc(N(C)S(=O)(=O)c2cc(N(C)S(=O)(=O)c3ccccc3)c(C)cc2C)c1,i,·
COc1ccc(C(=O)NNC(=O)c2ccc(=O)n(Cc3ccccc3)c2)c(OC)c1,+,i
O=C(Nc1nc2cc3c(cc2s1)OCCO3)c1ccno1,i,i
O=C(c1ccc(Cl)c([N+](=O)[O-])c1)N1CCN(c2ccc(N3CCN(CCO)CC3)nn2)CC1,i,i
CCCS(=O)(=O)N1CCN(c2ccc3nnc(C4CC4)n3n2)CC1,i,i
CCOc1ccc2ccccc2c1C(=O)NCC(c1cccs1)N1CCOCC1 (stereo not given),+,i
COc1ccc(CC(=O)Nc2ccc(CC(=O)N3CCCC3)cc2)cc1,i,i
Cc1cc(NC(=O)c2c(F)cccc2F)n(-c2nc3c(cnn3-c3ccc(C)c(C)c3)c(=O)[nH]2)n1,+,i
COc1ccc(N2CCCn3c2nc2c3c(=O)n(CC(C)=O)c(=O)n2C)cc1,i,·
O=S(=O)(Nc1ccc2c(c1)N(S(=O)(=O)c1ccc(F)cc1)CCC2)c1ccccc1,i,·
CCOc1ccc(-n2nnnc2CN2CCN(C(=O)c3c(C)noc3C)CC2)cc1,i,i
C=CCn1c(=O)c2c(nc3n(-c4cc(C)ccc4C)c(C)c(C)n23)n(C)c1=O,i,i
COc1ccc2nc(N(CCN3CCOCC3)C(=O)c3ccc(Br)s3)sc2c1,+,·
CCc1ccc(S(=O)(=O)NCC2CCN(C3CCCC3)CC2)cc1,i,·
Cc1nn(C2CCS(=O)(=O)C2)c2nc(-c3cccs3)cc(C(=O)Nc3ccc4c(c3)OCO4)c12 (stereo not given),i,i

# Bioassay records (PubChem)
